Drawing on PubChem BioAssay AID1878 (Sanford-Burnham Center for Chemical Genomics, 2009), this text covers inhibition for 66 compounds.

About 200 (20%) of roughly 1,000 compounds were called active. Only a sample is shown. Measured potencies and affinities stand elsewhere. Values without a mark were called inactive. Rule as the data show it: active = inhibition above about 55%; inactive = the rest.

The target in this experiment is Dual specificity protein phosphatase 3 (Homo sapiens) (UniProt P51452). Briefly: VHR1 phosphatase inhibitors, biochemical (AID 1878). Particulars: recombinant VHR phosphatase, fluorogenic substrate; at 13.3 µM; stronger effect = higher value.
Dual specificity protein phosphatase 3 (Homo sapiens), sequence (P51452 whole entry, looked up): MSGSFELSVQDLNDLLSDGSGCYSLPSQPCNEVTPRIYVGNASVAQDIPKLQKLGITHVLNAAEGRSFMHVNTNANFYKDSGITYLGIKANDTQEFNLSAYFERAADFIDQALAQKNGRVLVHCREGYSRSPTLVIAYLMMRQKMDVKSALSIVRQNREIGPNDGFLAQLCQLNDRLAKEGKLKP
The inhibition is the drop in the measured response relative to a control, in per cent. As for `Nn1c(SCC(=O)Nc2ccccc2F)nnc1C1CCCCC1`, the inhibition is 18.2%.

As to `Cn1cnc(S(=O)(=O)N2CCN(c3ccc(F)cc3)CC2)c1`, the inhibition is -8%.

For `COc1ccc(/C=N/NC(=O)c2[nH]c3ccc(C)cc3c2-c2ccccc2)c(C(=O)O)c1OC`, the inhibition is 6.7%.

With `CS(=O)(=O)/C(C#N)=C/c1cccn1S(=O)(=O)c1ccccc1`, the inhibition was -10.1%.

Consider `CN(C)c1ccc(NC(=O)CSc2nnc(C3CCCCC3)n2N)cc1`, for which the inhibition was -7.6%.

`COC(=O)c1ccccc1NC(=O)c1cc2ccccc2o1`: the inhibition was 12.8%.

Take `COc1ccc(NC(=O)CN2C(=O)/C(=C3\SC(=S)N(CCC(=O)O)C3=O)c3ccccc32)cc1`: the inhibition was 74.7% (active).

Regarding `Cc1cc(C)c(S(=O)(=O)Cc2ccccc2)c(Cl)n1`, the inhibition was 7.3%.

As for `COc1ccc(C(=O)OC2CC[C@@]3(C)C4CCC5[C@]6(O)CC(O)[C@@]7(O)C(CN8CC(C)CCC8[C@@]7(C)O)[C@]6(O)C[C@@]53O[C@]24O)cc1OC` (stereo partly specified), the inhibition was -10.1%.

In the case of `O=C(Nc1nnc(SCc2c(Cl)cccc2Cl)s1)c1ccc2ncsc2c1`, the inhibition is 66.9% (active).

For the compound `Cc1ccc(NC(=O)COc2cccc(/C=C3\SC(=S)N(CCC(=O)O)C3=O)c2)cc1Cl`, the inhibition was 79.2% (active).

Consider `O=C(NCc1ccc(Cl)cc1)Nc1ccc(F)cc1`, for which the inhibition was 0.7%.

Turning to `Cc1ccc(/C=N/N(C)C2=NS(=O)(=O)c3ccccc32)cc1`, the inhibition is 21.9%.

As for `O=C(CSc1nc(-c2ccccc2)nc2c1Cc1ccccc1O2)Nc1ccc(C(=O)O)cc1`, the inhibition is 98.8% (active).

With `CC(C)/C=C/CN1CCCC(N2CCN(c3cccc(Cl)c3)CC2)C1` (stereo unspecified), the inhibition is -15%.

Regarding `O=C1CCCN1CCC(=O)N1CCCC(CO)(Cc2ccccc2)C1` (stereo unspecified), the inhibition was 26.9%.

`Cc1nc(C(C)NC(=O)c2ccc(OC3CCN(Cc4ccccn4)CC3)cc2)c(C)s1` (stereo unspecified): the inhibition was -8.5%.

Regarding `CCC(C)Nc1nc2ccccc2n2c(C)nnc12` (stereo unspecified), the inhibition was 26.9%.

With `NC(=O)NC(=O)C(Nc1ccc(N2CCCCC2)cc1)c1ccccc1` (stereo unspecified), the inhibition is 3.2%.

For the compound `CC(=O)c1ccc(NC(=O)CSc2nc(C)cc(C)c2C(N)=O)cc1`, the inhibition is -9.9%.

In the case of `O=C(CSc1nnc(-c2ccccc2)o1)c1ccc2c(c1)OCCO2`, the inhibition is -8.7%.

As for `CSc1ncc(C(=O)Nc2ccccc2Cl)c(C)n1`, the inhibition was -1.1%.

`C/C(=N\NC(=O)c1cc(O)cc(O)c1)c1ccc(NC(=O)Cc2ccccc2)cc1`: the inhibition was 96.6% (active).

`C[C@@H]1NC(=O)N(c2ccc(F)cc2)C1=O`: the inhibition was -6.6%.

Regarding `CCN(CC)c1ccc(NC(=O)c2c(C)noc2C)cc1`, the inhibition is -3.1%.

`Cc1ccc(NC(=O)CN2C(=O)S/C(=C\c3ccc(-c4cccc(C(=O)O)c4C)o3)C2=O)cc1`: the inhibition is 97.5% (active).

For `CC1(C)CC(NC(=O)C(c2ccccc2)c2ccccc2)CC(C)(C)N1`, the inhibition is 24%.

On to `CC1CCN(CCc2nc3cc(NC(=O)C(C)C)ccc3n2C)CC1`, for which the inhibition was 9.3%.

`COc1ccc(NC(=O)c2cn(CCC#N)nc2-c2ccc(OC)c(OC)c2)cc1`: the inhibition was -8.4%.

Take `O=C(NC1=NN(c2ccccc2)CC1)Nc1ccccc1F`: the inhibition is -3.5%.

Take `O=C1C(Cl)=C(N2CCOCC2)C(=O)N1c1ccccc1F`: the inhibition is -7.3%.

Consider `CC(Cc1n[nH]c(=S)n1N)c1ccccc1` (stereo unspecified), for which the inhibition is -2.8%.

In the case of `Cc1ccc(NC2CCCN(C(=O)c3ccccn3)C2)cc1C` (stereo unspecified), the inhibition is -5.3%.

For `CC(C)(C)NC(=O)N1CCN(c2ncccc2C(F)(F)F)CC1`, the inhibition is -1.3%.

As to `C/C(=N\N1CCN(c2ccccc2)CC1)c1ccc(O)cc1`, the inhibition is -1.9%.

As for `CC(C)(C)OC(=O)NCC1CCN(S(=O)(=O)Cc2ccccc2)CC1`, the inhibition was -7.1%.

With `O=S(=O)(c1cc(Cl)ccc1Cl)N1CCc2ccccc21`, the inhibition is -1.3%.

`COc1cc(NC(=O)c2cnc(NCc3ccccc3)nc2C)cc(OC)c1OC`: the inhibition was -1.7%.

Regarding `COc1cc(OC)nc(Oc2ccc(N)c(C)c2)n1`, the inhibition is 17.4%.

With `COc1ccc(CNCC(O)(c2ccccc2)c2ccc(F)cc2)cc1OC` (stereo unspecified), the inhibition was 13%.

On to `COc1ccccc1-c1nc2c3ccccc3nc(=S)n2[nH]1`, for which the inhibition was 7.9%.

`COc1ccc(-c2nnc(SC(C)C(=O)NNC(=O)c3ccc(C)cc3)o2)cc1` (stereo unspecified): the inhibition was -2.9%.

On to `CC(=O)Nc1nc(C)c(-c2nc3ccc([N+](=O)[O-])cc3[nH]2)s1`, for which the inhibition is 1%.

As for `COc1ccc(C(=O)NCc2nnc(SCC(=O)Nc3cc(OC)ccc3OC)o2)cc1`, the inhibition was -6.8%.

For the compound `COc1ccc(NC(=S)NCCCN2CCCC2=O)c(OC)c1`, the inhibition is 47.4%.

With `Cc1cc(C(=O)O)ccc1-c1ccc(/C=C2\SC(=O)N(CC(=O)Nc3ccc4c(c3)OCO4)C2=O)o1`, the inhibition was 96.8% (active).

`COc1ccc(CCN(C)CC(O)COc2ccc(C(C)=O)cc2OC)cc1OC` (stereo unspecified): the inhibition is -11.9%.

With `Cc1ccc(N2CCN(c3ncccc3[N+](=O)[O-])CC2)c(C)c1`, the inhibition is 8.1%.

As to `COc1ccc(NC(=O)c2cc3ccc4c5ccccc5[nH]c4c3cc2O)cc1`, the inhibition is 19.8%.

As to `CCCN1CCN(CCNC(=O)Nc2cc(C)ccc2C)CC1`, the inhibition was -9.3%.

For `Cc1ccc2c(c1)N(CC(=O)NCCCN1CCCCC1C)C(=O)c1cccnc1O2` (stereo unspecified), the inhibition is -7.1%.

Turning to `Cc1cc(C)c(S(=O)(=O)NCC2CCC(C(=O)NCCCN3CCC(C)CC3)CC2)c(C)c1` (stereo unspecified), the inhibition was -3.9%.

As to `Cc1ccc(S(=O)(=O)NCC(=O)N2CCc3ccccc3C2)cc1`, the inhibition is 7.4%.

`Cc1cc(C)cc(NS(=O)(=O)c2ccc(-c3cnc(C4CC4)o3)cc2)c1`: the inhibition is 13%.

`CN(c1ccc(C(=O)N2CCCCC2)cc1)S(C)(=O)=O`: the inhibition was 27%.

For the compound `CCC1CCCCN1C(=O)c1ccc(OC2CCN(C(=O)CCOC)CC2)cc1` (stereo unspecified), the inhibition is -6.7%.

Consider `COc1cc(C(=O)N2CCc3ccccc32)c([N+](=O)[O-])cc1OC`, for which the inhibition is 26.5%.

For the compound `Cn1c(=O)oc2cc(S(=O)(=O)NCCC(=O)NCc3ccccc3Cl)ccc21`, the inhibition is 14.6%.

As to `N#Cc1c(N2CCCC(O)C2)nc(N)c2c(N)nc3c(c12)CC(=O)N3C12CC3CC(CC(C3)C1)C2` (stereo unspecified), the inhibition was -7.9%.

For the compound `CC(c1ccccc1)N1CCn2c(nc3cc(NC(=O)NC4CCCCC4)ccc32)C1` (stereo unspecified), the inhibition is -21.4%.

With `CCN(CC)CCCNC(=O)c1ccc(CS(=O)(=O)c2ccccc2OC)o1`, the inhibition is -2.3%.

As to `CC(C)(C)C(=O)NN=C1CCC(c2ccccc2)CC1` (stereo unspecified), the inhibition was -3.9%.

As for `CN(C)c1ccc(NS(=O)(=O)c2cc3c4c(c2)CC(=O)N4CCC3)cc1`, the inhibition is -8%.

In the case of `O=[N+]([O-])c1cccc(S(=O)(=O)N2CCN(c3ccccn3)CC2)c1`, the inhibition was -9.5%.

Take `CCC(=O)NC1=C(Nc2ccc(N)cc2)C(=O)c2ccccc2C1=O`: the inhibition was -7.2%.

`CN1CCN(Cc2nc3ccccc3n2C)CC1CCO` (stereo unspecified): the inhibition is -0.8%.
